PubChem BioAssay
Unmarked numbers belong to inactive results. Entries that show only a call come without a potency. For part of these data: Potency and affinity values are given separately. The source made the active and inactive calls. Unless noted, no rule for the calls is given here.

Experiments:
[1] = antimalarial activity against Dd2 strain (AID 2302;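 active = growth inhibition above 50% at the single 2 µM test dose, taken to imply half-maximal potency below 2 µM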); details: P. falciparum Dd2 in RBCs, LDH growth readout, 72 h; at 2 µM; stronger effect = higher value
[2] = human hepatoma cell viability loss – ATP luminescence, cytotoxicity control for P. falciparum antimalarial project, primary screen (AID 2303;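 active = inhibition above 50%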); details: HepG2 viability, 24-48 h, at 10 µM, stronger effect = higher value
[3] = target: L-lactate dehydrogenase (Plasmodium falciparum (isolate CDC / Honduras)) (UniProt Q27743); experiment: PfLDH activity inhibition – cell lysate, 3D7 strain, counter-screen for P. falciparum growth inhibition project (AID 2304); details: P. falciparum 3D7 crude extract, LDH APAD/NBT absorbance; at 2 µM; stronger effect = higher value
[4] = inhibition of 3D7 malaria parasite growth – strain 3D7 (AID 2306); details: P. falciparum 3D7 erythrocytic growth, LDH absorbance, 72 h; at 2 µM; stronger effect = higher value
[5] = target: Calcium-dependent protein kinase 1 (Plasmodium falciparum (isolate 3D7)) (UniProt P62344); experiment: PfCDPK1 kinase inhibitors, biochemical, TCAMS library (AID 1159585; cut-off not given, nearly all actives have IC50 up to about 0.98 µM;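 also: inhibitors leave more ATP so luminescence rises with inhibition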); details: recombinant PfCDPK1, Kinase-Glo ATP depletion luminescence
[6] = target: Plasmodium falciparum protein kinase 6 (PK6, PF3D7_1337100) (UniProt Q8IDW1); experiment: PfPK6 kinase inhibitors, biochemical, TCAMS library (AID 1159586); details: recombinant PfPK6, Kinase-Glo ATP depletion luminescence
[7] = target: Protein kinase 7 (PK7), Plasmodium falciparum 3D7 (PF3D7_0213400) (UniProt Q7YTF7); experiment: inhibition of Plasmodium PK7 catalytic activity – biochemical, TCAMS antimalarial set, Kinase-Glo luminescence (AID 1159587); details: recombinant PfPK7, Kinase-Glo ATP depletion luminescence
[8] = target: Calcium-dependent protein kinase 4 (Plasmodium falciparum (isolate 3D7)) (UniProt Q8IBS5); experiment: PfCDPK4 kinase inhibitors, biochemical, TCAMS library (AID 1159588; cut-off not given, nearly all actives have IC50 up to about 0.91 µM); details: recombinant PfCDPK4, Kinase-Glo ATP depletion luminescence
Calcium-dependent protein kinase 4 (Plasmodium falciparum (isolate 3D7)), sequence (Q8IBS5 whole entry, looked up): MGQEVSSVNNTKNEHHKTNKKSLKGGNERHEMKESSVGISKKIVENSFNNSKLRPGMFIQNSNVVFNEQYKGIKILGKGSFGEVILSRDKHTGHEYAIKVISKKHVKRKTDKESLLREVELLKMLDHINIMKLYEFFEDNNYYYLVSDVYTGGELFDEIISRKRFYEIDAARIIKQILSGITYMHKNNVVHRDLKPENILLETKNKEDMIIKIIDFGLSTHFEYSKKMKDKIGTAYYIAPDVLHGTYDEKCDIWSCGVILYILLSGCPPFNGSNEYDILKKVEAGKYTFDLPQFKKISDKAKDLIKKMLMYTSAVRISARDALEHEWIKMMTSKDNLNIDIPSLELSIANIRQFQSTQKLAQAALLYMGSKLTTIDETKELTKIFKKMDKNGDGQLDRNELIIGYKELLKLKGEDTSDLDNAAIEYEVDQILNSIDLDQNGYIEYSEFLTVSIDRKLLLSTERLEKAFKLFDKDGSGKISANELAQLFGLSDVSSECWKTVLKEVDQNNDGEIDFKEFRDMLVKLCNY

Plasmodium falciparum protein kinase 6 (PK6, PF3D7_1337100), sequence (Q8IDW1 1-305): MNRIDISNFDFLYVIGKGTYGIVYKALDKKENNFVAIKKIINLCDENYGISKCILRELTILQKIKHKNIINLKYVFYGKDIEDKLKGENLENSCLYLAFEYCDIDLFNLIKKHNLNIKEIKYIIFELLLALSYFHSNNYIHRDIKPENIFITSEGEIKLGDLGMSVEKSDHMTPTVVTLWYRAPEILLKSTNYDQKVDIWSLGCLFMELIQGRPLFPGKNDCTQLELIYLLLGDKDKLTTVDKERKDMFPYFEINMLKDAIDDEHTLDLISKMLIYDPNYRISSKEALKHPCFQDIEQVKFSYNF
Protein kinase 7 (PK7), Plasmodium falciparum 3D7 (PF3D7_0213400), sequence (Q7YTF7 1-343): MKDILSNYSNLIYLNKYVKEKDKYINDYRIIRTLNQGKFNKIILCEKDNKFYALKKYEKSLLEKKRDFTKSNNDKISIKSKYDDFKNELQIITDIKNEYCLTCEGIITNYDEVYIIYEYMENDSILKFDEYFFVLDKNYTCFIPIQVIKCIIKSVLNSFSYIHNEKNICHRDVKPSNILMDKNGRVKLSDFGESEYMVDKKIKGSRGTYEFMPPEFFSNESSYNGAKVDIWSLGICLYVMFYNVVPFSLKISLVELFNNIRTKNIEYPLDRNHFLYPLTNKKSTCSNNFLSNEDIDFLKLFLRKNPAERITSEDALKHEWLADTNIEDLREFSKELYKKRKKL
Calcium-dependent protein kinase 1 (Plasmodium falciparum (isolate 3D7)), sequence (P62344 whole entry, looked up): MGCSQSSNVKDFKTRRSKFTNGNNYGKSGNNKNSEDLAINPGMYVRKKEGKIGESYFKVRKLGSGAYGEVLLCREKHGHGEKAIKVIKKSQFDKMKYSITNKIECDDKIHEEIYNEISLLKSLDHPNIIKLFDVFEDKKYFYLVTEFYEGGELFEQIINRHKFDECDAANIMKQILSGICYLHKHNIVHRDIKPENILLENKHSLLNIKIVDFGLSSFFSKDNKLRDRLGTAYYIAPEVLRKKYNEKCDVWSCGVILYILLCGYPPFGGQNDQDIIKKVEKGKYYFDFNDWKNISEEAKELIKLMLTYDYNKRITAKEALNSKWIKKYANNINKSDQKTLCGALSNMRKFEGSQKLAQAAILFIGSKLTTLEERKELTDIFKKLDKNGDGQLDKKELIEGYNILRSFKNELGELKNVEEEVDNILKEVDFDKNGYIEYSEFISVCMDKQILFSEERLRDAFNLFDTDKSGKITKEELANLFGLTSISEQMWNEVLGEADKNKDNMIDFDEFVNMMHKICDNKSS
L-lactate dehydrogenase (Plasmodium falciparum (isolate CDC / Honduras)), sequence (Q27743 whole entry, looked up): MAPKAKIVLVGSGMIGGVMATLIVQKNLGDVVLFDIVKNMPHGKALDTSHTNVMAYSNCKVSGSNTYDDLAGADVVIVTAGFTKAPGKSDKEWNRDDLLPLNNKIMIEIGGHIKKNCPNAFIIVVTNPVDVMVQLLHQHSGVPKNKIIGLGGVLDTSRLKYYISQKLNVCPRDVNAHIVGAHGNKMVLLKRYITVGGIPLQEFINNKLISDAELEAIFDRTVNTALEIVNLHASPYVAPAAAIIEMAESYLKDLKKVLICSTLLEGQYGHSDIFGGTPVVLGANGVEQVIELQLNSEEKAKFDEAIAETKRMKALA

CS(=O)(=O)NCCCNCc1ccc(-c2ccc(-c3nc4ccc(C(F)(F)F)cc4[nH]3)s2)cc1
growth inhibition [1]: 73% (active)
inhibition [2]: 21%
inhibition [3]: -5%
growth inhibition [4]: 99% (active)
outcome [5]: inactive
outcome [6]: inactive
outcome [7]: inactive
outcome [8]: inactive

CC(=O)c1ccc(-c2ccc(C(=O)NCCCCN3CCC(c4ccc5c(c4O)CCCC5)CC3)cc2)cc1
growth inhibition [1]: 83% (active)
inhibition [2]: 87% (active)
inhibition [3]: 1%
growth inhibition [4]: 100% (active)
outcome [5]: inactive
outcome [6]: inactive
outcome [7]: inactive
outcome [8]: inactive

CN(C)CCCNc1ncnc2c1[nH]c1ccc(Br)cc12
growth inhibition [1]: 19%
inhibition [2]: 3%
inhibition [3]: 3%
growth inhibition [4]: 100% (active)
outcome [5]: inactive
outcome [6]: inactive
outcome [7]: inactive
outcome [8]: inactive

CN1CCN(CCc2ccc(N=Cc3c(=O)[nH]c4ccc5[nH]cccc5c34)cc2)CC1
growth inhibition [1]: 98% (active)
inhibition [2]: 51% (active)
inhibition [3]: 6%
growth inhibition [4]: 102% (active)
outcome [5]: inactive
outcome [6]: inactive
outcome [7]: inactive
outcome [8]: inactive

CCCCNC(=O)c1[nH]c2c(NC(=O)COc3ccccc3)cccc2c1-c1cccc(NC(=O)C(N)CO)c1 (centres undefined)
growth inhibition [1]: -3%
inhibition [2]: 11%
inhibition [3]: -3%
growth inhibition [4]: 87% (active)
outcome [5]: inactive
outcome [6]: inactive
outcome [7]: inactive
outcome [8]: inactive

CN1CCN(c2ccnc3ccc(NC(=O)Nc4ccc(Cl)cc4)cc23)CC1
growth inhibition [1]: 99% (active)
inhibition [2]: 11%
inhibition [3]: 0%
growth inhibition [4]: 103% (active)
outcome [5]: inactive
outcome [6]: inactive
outcome [7]: inactive
outcome [8]: inactive

C[C@H](NC(=O)[C@H](CCCCNC(=O)OC(C)(C)C)NC(=O)OC(C)(C)c1ccc(-c2ccccc2)cc1)C(=O)OCc1ccccc1
growth inhibition [1]: 1%
inhibition [2]: 4%
inhibition [3]: -7%
growth inhibition [4]: 97% (active)
outcome [5]: inactive
outcome [6]: inactive
outcome [7]: inactive
outcome [8]: inactive

CCCCC(N)COc1cccc2c(-c3ccncc3)c(-c3cccc(NC(=O)Nc4ccccc4)c3)nn12 (centres undefined)
growth inhibition [1]: 82% (active)
inhibition [2]: 13%
inhibition [3]: 0%
growth inhibition [4]: 102% (active)
outcome [5]: inactive
outcome [6]: inactive
outcome [7]: inactive
outcome [8]: inactive

COc1ccc(NC(=O)NCC2CCCN(CCCCCNC(=O)/C=C/c3ccc(Cl)c(Cl)c3)C2)c(OC)c1 (centres undefined)
growth inhibition [1]: -2%
inhibition [2]: 8%
inhibition [3]: -6%
growth inhibition [4]: 95% (active)
outcome [5]: inactive
outcome [6]: inactive
outcome [7]: inactive
outcome [8]: inactive

COc1cccc(CCNc2nc(NCc3ccccc3)c3cc(OC)c(OC)cc3n2)c1
growth inhibition [1]: 99% (active)
inhibition [2]: 20%
inhibition [3]: -6%
growth inhibition [4]: 100% (active)
outcome [5]: inactive
outcome [6]: inactive
outcome [7]: inactive
outcome [8]: inactive

COc1cc2c(cc1OC)CC(NCc1ccc(-c3ccc4nc[nH]c4c3)cc1)C2
growth inhibition [1]: 92% (active)
inhibition [2]: 40%
inhibition [3]: 0%
growth inhibition [4]: 97% (active)
outcome [5]: inactive
outcome [6]: inactive
outcome [7]: inactive
outcome [8]: inactive

CC(C)CCNc1nc(NCCCc2ccccc2)c2cc(O)ccc2n1
growth inhibition [1]: 95% (active)
inhibition [2]: 14%
inhibition [3]: -1%
growth inhibition [4]: 101% (active)
outcome [5]: inactive
outcome [6]: inactive
outcome [7]: inactive
outcome [8]: inactive

N#Cc1cccc(C(=O)Nc2cccc(-c3ccc(C(=O)Nc4cccnc4)cc3)c2)c1
growth inhibition [1]: 10%
inhibition [2]: 39%
inhibition [3]: -1%
growth inhibition [4]: 89% (active)
outcome [5]: inactive
outcome [6]: inactive
outcome [7]: inactive
outcome [8]: inactive

O=C(C=Cc1ccc(Cl)c(Cl)c1)NCCCCCN1CCC(c2[nH]nc3ccccc23)CC1
growth inhibition [1]: 29%
inhibition [2]: 32%
inhibition [3]: 0%
growth inhibition [4]: 99% (active)
outcome [5]: inactive
outcome [6]: inactive
outcome [7]: inactive
outcome [8]: inactive

NC(=O)c1cc2nc(Nc3ccc(F)cc3)nc(Nc3ccc(S(N)(=O)=O)cc3)c2[nH]1
growth inhibition [1]: 99% (active)
inhibition [2]: 2%
inhibition [3]: 4%
growth inhibition [4]: 101% (active)
outcome [5]: inactive
outcome [6]: inactive
outcome [7]: inactive
outcome [8]: inactive

Cc1ccn2cc(-c3ccc(NC(=O)c4ccc(Br)o4)cc3)nc2c1
growth inhibition [1]: 41%
inhibition [2]: 100% (active)
inhibition [3]: -3%
growth inhibition [4]: 98% (active)
outcome [5]: inactive
outcome [6]: inactive
outcome [7]: inactive
outcome [8]: inactive

CN(C)CCCOc1ccc(CNCc2cccc(Oc3ccc(Cl)cc3)c2)cc1
growth inhibition [1]: 30%
inhibition [2]: 52% (active)
inhibition [3]: 0%
growth inhibition [4]: 100% (active)
outcome [5]: inactive
outcome [6]: inactive
outcome [7]: inactive
outcome [8]: inactive

CC1(C)N=C(N)N=C(N)N1OCCCOc1ccccc1N
growth inhibition [1]: 95% (active)
inhibition [2]: 70% (active)
inhibition [3]: 8%
growth inhibition [4]: 93% (active)
outcome [5]: inactive
outcome [6]: inactive
outcome [7]: inactive
outcome [8]: inactive
